According to PubChem BioAssay AID1159580 (chemical genetic matrix, 2015):
Several values for one entry are separate records, joined by “and”; a condition that tells them apart may be missing. Equal values may be shown once. In all, about 5,500 compounds went through this assay and about 2,000 (36%) were called active. About 18% were inconclusive and are not listed. Cut-off read from the data, not from the text of the source: active = normalized growth mostly below about 0.91 (no sharp cut-off); inconclusive = no clear call, values can overlap the other calls; inactive = mostly above about 0.92. Some of the results follow.

Test: chemical genetic growth profiling, strain panel (AID 1159580);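 note: tested at 20 µM; growth read once vehicle control cultures reached saturation at 30 °C; 1 = growth at the plate median or of vehicle wells; lower values mean less growth of the strain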
Conditions: S. cerevisiae deletion strains, growth OD

Measured: normalized growth

O=C1N=C(O)CN1/N=C\c1ccc(-c2ccc([N+](=O)[O-])cc2)o1
inactive: locus YAL013W, strain DEP1, active compounds read low 1.01 and 0.985 | locus YAL021C, strain ccr4, active compounds read low 0.948 | locus YAL026C, strain drs2, active compounds read low 0.981 | locus YAL030W, strain snc1, active compounds read low 0.986 | locus YAL040C, strain CLN3, active compounds read low 1.03 | locus YBL061C, strain skt5, active compounds read low 1 | locus YBR009C, strain hhf1, active compounds read low 1 | locus YBR021W, strain FUR4, active compounds read low 1.03 | locus YBR023C, strain chs3, active compounds read low 0.998 | locus YBR171W, strain sec66, active compounds read low 0.98 | locus YBR229C, strain ROT2, active compounds read low 1.01 | locus YBR231C, strain swc5, active compounds read low 0.971 | locus YBR279W, strain paf1, active compounds read low 0.974 | locus YCL011C, strain gbp2, active compounds read low 0.989 | locus YCL016C, strain dcc1, active compounds read low 0.985 | locus YCL029C, strain bik1, active compounds read low 1.04 | locus YCL061C, strain MRC1 (second series), active compounds read low 1.01 | locus YCL061C, strain MRC1, active compounds read low 0.987 | locus YCL069W, strain vba3, active compounds read low 0.974 | locus YCR088W, strain abp1, active compounds read low 0.973 | locus YDL005C, strain med2, active compounds read low 0.973 | locus YDL035C, strain GPR1, active compounds read low 1.03 | locus YDL040C, strain nat1, active compounds read low 0.978 | locus YDL074C, strain BRE1, active compounds read low 1.04 | locus YDL101C, strain DUN1, active compounds read low 1.01 | locus YDL134C, strain PPH21, active compounds read low 1.02 | locus YDL185W, strain tfp1, active compounds read low 1.04 | locus YDL192W, strain arf1, active compounds read low 1.03 | locus YDR001C, strain nth1, active compounds read low 0.977 | locus YDR069C, strain doa4, active compounds read low 0.987 | locus YDR101C, strain arx1, active compounds read low 1.02 | locus YDR137W, strain rgp1, active compounds read low 0.918 | locus YDR150W, strain NUM1, active compounds read low 1.03 and 1 | locus YDR159W, strain sac3, active compounds read low 0.966 | locus YDR162C, strain NBP2, active compounds read low 1.02 | locus YDR195W, strain ref2 0.988 | locus YDR297W, strain sur2, active compounds read low 0.984 | locus YDR318W, strain mcm21, active compounds read low 1.02 | locus YDR334W, strain swr1, active compounds read low 0.949 | locus YDR335W, strain msn5, active compounds read low 0.985 | locus YDR363W, strain ESC2, active compounds read low 0.996 | locus YDR388W, active compounds read low 1.03 | locus YDR392W, strain spt3, active compounds read low 0.942 | locus YDR502C, strain sam2, active compounds read low 1.01 | locus YEL003W, strain gim4, active compounds read low 0.986 | locus YEL037C, strain rad23, active compounds read low 0.974 | locus YEL061C, strain CIN8 (second series), active compounds read low 0.97 | locus YEL061C, strain CIN8, active compounds read low 1.02 | locus YER002W, strain NOP16, active compounds read low 1 | locus YER015W, strain faa2, active compounds read low 0.968 | locus YER016W, strain bim1, active compounds read low 0.99 | locus YER110C, active compounds read low 1.03 | locus YER111C, strain swi4, active compounds read low 0.968 | locus YER155C, strain BEM2 (second series), active compounds read low 0.955 | locus YER155C, strain BEM2, active compounds read low 1.01 | locus YER167W, strain BCK2, active compounds read low 1.03 | locus YFR010W, strain ubp6, active compounds read low 0.984 | locus YGL078C, strain dbp3, active compounds read low 1.04 | locus YGL086W, strain mad1, active compounds read low 1.02 | locus YGL167C, strain pmr1, active compounds read low 0.994 | locus YGL173C, strain kem1, active compounds read low 0.99 | locus YGL227W, strain vid30, active compounds read low 0.986 | locus YGL240W, strain doc1, active compounds read low 0.977 | locus YGL248W, strain PDE1, active compounds read low 1.02 | locus YGL253W, strain hxk2, active compounds read low 0.987 | locus YGR078C, strain PAC10, active compounds read low 1.02 and 1.01 | locus YGR135W, strain pre9, active compounds read low 1.02 | locus YGR229C, strain SMI1, active compounds read low 0.997 | locus YGR252W, strain gcn5, active compounds read low 0.983 | locus YHR013C, strain ard1, active compounds read low 0.992 | locus YHR027C, strain rpn1, active compounds read low 0.992 | locus YHR030C, strain SLT2, active compounds read low 1.02 and 1.01 | locus YHR079C, strain IRE1 (second series), active compounds read low 1.02 | locus YHR079C, strain IRE1, active compounds read low 1.02 | locus YHR094C, strain hxt1, active compounds read low 1.03 | locus YHR129C, strain ARP1, active compounds read low 1.02 | locus YHR142W, strain chs7, active compounds read low 0.986 | locus YHR200W, strain rpn10, active compounds read low 1.02 | locus YIL066C, strain RNR3, active compounds read low 1.02 | locus YIL073C, strain SPO22, active compounds read low 1.06 | locus YIL125W, strain kgd1, active compounds read low 1.03 | locus YIR030C, strain dcg1, active compounds read low 1.03 | locus YJL092W, strain hpr5, active compounds read low 0.979 | locus YJL095W, strain BCK1 (second series), active compounds read low 0.993 | locus YJL095W, strain BCK1, active compounds read low 1.03 and 1.01 | locus YJL115W, strain asf1, active compounds read low 0.976 | locus YJL129C, strain trk1, active compounds read low 0.912 | locus YJL134W, strain LCB3, active compounds read low 1.01 | locus YJL154C, strain vps35, active compounds read low 0.968 | locus YJL164C, strain tpk1, active compounds read low 1.01 | locus YJL166W, strain qcr8, active compounds read low 0.978 | locus YJL168C, strain set2, active compounds read low 1.02 | locus YJL187C, strain SWE1 (second series), active compounds read low 1.02 | locus YJL187C, strain SWE1, active compounds read low 0.986 | locus YJR043C, strain POL32, active compounds read low 1.04 | locus YJR066W, strain TOR1, active compounds read low 0.944
